The values that follow come from PubChem BioAssay.

Active and inactive are the calls of the source.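 Rule for the calls, unless noted: active = inhibition above 20% together with a positive visual image hit; inconclusive = visual image hit but inhibition not above 20%; inactive = no visual image hit.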

Test [1] can be described thus: inhibitors of TNFa-induced NFkB p65 translocation, primary screen, imaging, HUVEC, MLSMR starter and 10KST1 sets (AID 438).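 For inhibition: signal is the nuclear over cytoplasmic p65 intensity ratio per well.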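 Note: compound added about 3h40 before a 20 min TNFalpha stimulation.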 The note with it: HUVEC TNFa-induced p65 nuclear translocation; cell count: measured here: nuclei count (cytotoxicity indicator), at 2.08 µM; inhibition: at 2 µM, stronger effect = higher value, 0% TNFa-plus-vehicle, 100% no-TNFa wells.
The nature of test [2]: inhibitors of mutant huntingtin aggregation, primary screen, imaging, exon1htt(103Q)mCFP cells, high-content imaging (AID 483;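 active = visual image review flags a hit and inhibition of aggregation exceeds 20%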;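 note: compound exposure lasted 3 days before fixation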;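 for nuclei count: percent of the per-plate median nuclei count of sample wells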). The following applies: exon1htt(103Q)mCFP cell line, aggregate imaging, at 2 µM; inhibition of aggregation: stronger effect = higher value; nuclei count: measured here: cell count, toxicity.
A short description of test [3]: inhibitors of E-selectin induction by TNFa, primary screen, imaging, HUVEC, immunofluorescence, MLSMR starter and 10KST1 sets (AID 487;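 active = visually confirmed hit in the image check and inhibition above 20%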;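 for inhibition: signal is fraction of cell area covered by stained E-selectin grains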;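 for nuclei count: 100% = median nuclei count of all wells on the same plate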). The note with it: HUVEC TNFalpha-induced E-selectin immunofluorescence imaging, at 2 µM; inhibition: stronger effect = higher value; nuclei count: measured here: cell number, toxicity.
For test [4], the target named is Voltage-gated potassium channel subunit beta-2 (Rattus norvegicus) (UniProt P62483). In words: KvBeta enzyme negative modulators, primary screen, biochemical, NADPH fluorescence (AID 622;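 active = fluorescence slope higher than the sample average by over 3 SD, cut at about -0.22 in these data, passing the limit was not always enough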;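 note: slope of raw intensity against log time taken from 70 to 1610 s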). The following applies: recombinant KvBeta, 4-cyanobenzaldehyde reduction, at 10 µM, stronger effect = higher value.
For test [5] the target is unchanged. In words: KvBeta positive modulators, primary screen, biochemical, NADPH fluorescence (AID 623;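 active = NADPH fluorescence slope more negative than the mean of all samples by about 3 SD, 99.7% confidence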;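 note: fluorescence intensity change per second fitted from 20 to 320 s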). The following applies: Recombinant KvBeta, NADPH fluorescence decrease slope, 10 min; at 10 µM; stronger effect = lower value.
Test [6] has as its target Alpha-2C adrenergic receptor (Homo sapiens) (UniProt P18825). In words: modulators of alpha2C/GIRK thallium flux, primary screen, cell-based, HEK293 alpha2C/GIRK1/2 (AID 624;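 active = fluorescence slope after compound addition differing from the mean of all screened samples at 99.7% confidence, in either direction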;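 note: slope of fluorescence ratio to pre-addition baseline per second over 15 to 24 s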). The note with it: thallium flux BTC fluorescence, at 10 µM, actives lie on both sides.
Test [7] is described as follows: inhibitors of Sendai virus-induced IRF3 signaling, primary screen, TLR/RLR signaling modifier project, cell-based, Sendai virus stimulus, luciferase, 10K MLSCN set (AID 602276;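 active = inhibition at or above 50% at 10 µM; inactive = inhibition below 50%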;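 note: firefly luciferase from ISG56 promoter only with Renilla not read in this screen; 0% = Sendai virus plus DMSO and 100% = medium plus DMSO without virus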). The following applies: HEK293 RL24 IRF3 luciferase reporter, at 10 µM, stronger effect = higher value.
Test [8] can be described thus: inhibitors of poly I:C-induced TLR3 signaling, primary screen, cell-based, poly I:C stimulus, luciferase, 10K MLSCN set (AID 602277;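 active = inhibition of the reporter signal at or above 50%; inactive = inhibition below 50%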). The note with it: HEK293-TLR3 RL24 IRF3 luciferase reporter, at 10 µM, stronger effect = higher value. (In general: A reporter such as luciferase makes a cellular process visible.)

Chain of Voltage-gated potassium channel subunit beta-2 (Rattus norvegicus) (P62483 whole entry, looked up): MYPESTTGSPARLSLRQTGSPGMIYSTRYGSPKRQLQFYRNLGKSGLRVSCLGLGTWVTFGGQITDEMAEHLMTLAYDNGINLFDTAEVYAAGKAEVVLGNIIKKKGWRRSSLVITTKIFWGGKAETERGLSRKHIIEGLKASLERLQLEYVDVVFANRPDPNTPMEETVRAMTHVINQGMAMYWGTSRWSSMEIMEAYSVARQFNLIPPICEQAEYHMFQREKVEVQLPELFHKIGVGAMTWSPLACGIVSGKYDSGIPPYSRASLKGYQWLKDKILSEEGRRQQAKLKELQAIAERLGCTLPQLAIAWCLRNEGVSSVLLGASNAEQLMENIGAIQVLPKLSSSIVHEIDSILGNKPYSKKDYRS
Chain of Alpha-2C adrenergic receptor (Homo sapiens) (P18825 whole entry, looked up): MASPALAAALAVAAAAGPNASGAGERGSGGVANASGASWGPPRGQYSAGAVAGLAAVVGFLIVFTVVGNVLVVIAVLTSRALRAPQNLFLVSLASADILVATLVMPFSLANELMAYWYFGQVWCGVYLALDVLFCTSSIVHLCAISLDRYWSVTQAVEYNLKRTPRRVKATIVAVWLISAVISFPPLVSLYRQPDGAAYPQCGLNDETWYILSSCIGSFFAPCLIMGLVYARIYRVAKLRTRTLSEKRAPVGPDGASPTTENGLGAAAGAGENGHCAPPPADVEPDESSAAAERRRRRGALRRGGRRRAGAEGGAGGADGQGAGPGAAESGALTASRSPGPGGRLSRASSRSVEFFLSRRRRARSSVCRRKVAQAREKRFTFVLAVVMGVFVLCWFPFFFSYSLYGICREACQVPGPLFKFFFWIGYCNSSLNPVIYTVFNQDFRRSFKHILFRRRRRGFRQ

`Cc1cc(C)n(C(=O)C23CC4CC(CC(C4)C2)C3)n1`: the cell count in test [1] amounted to 448. The inhibition in test [1] was 0.9% (inactive); in test [3], -12% (inactive); in test [7] it was 6.1% (inactive); in test [8], 17.9% (inactive). Besides, in test [2], the inhibition of aggregation is 14.6% (inactive). Moreover, the figures for the nuclei count in test [2] and in test [3] were 102% and 89.4%, respectively. The fluorescence slope in test [4] is -0.514 (inactive). Also, the NADPH fluorescence slope in test [5] is -2.3e-05 (inactive). Further, the slope in test [6] was 0.00607 (inactive).
As for `CC(=O)Nc1ccc(-c2nn[nH]n2)cc1Cl`, the cell count in test [1] amounted to 630. In addition, the inhibition was -10.7% (inactive) in test [1], 0.8% (inactive) in test [3], 13.2% (inactive) in test [7] and 12.5% (inactive) in test [8]. For the same molecule, the inhibition of aggregation in test [2] was -3% (inactive). The nuclei count in test [2] is 69.9%; in test [3] it was 97.8%. Also, the fluorescence slope in test [4] is -0.546 (inactive). Besides, the NADPH fluorescence slope in test [5] was -2.3e-05 (inactive). In test [6], the slope is 0.00431 (inactive).
`C(/CCc1ccccc1)=N\n1cnnc1`: the cell count in test [1] worked out at 312. The inhibition in test [1] is 18.4% (inactive); in test [3], 17.1% (inactive); in test [7] it was 5.76% (inactive); in test [8], 0.464% (inactive). Moreover, the inhibition of aggregation in test [2] was -7% (inactive). Also, the nuclei count in test [2] was found to be 109%; in test [3] it was 105%. Moreover, the fluorescence slope in test [4] was -0.628 (inactive). Also, the NADPH fluorescence slope in test [5] was -5.3e-05 (inactive). In test [6], the slope was 0.00355 (inactive).
As for `CC(C)COc1ccc(C(=O)OCCN2CCOCC2)cc1`, in test [1], the cell count was found to be 211. For the same molecule, the inhibition in test [1] is 2.3% (inactive); in test [3], -18.5% (inactive); in test [7], -17.8% (inactive); in test [8], -15% (inactive). Moreover, the inhibition of aggregation in test [2] was -8.6% (inactive). For the same molecule, the nuclei count in test [2] came to 108%; in test [3], 116%. In addition, the fluorescence slope in test [4] is -0.636 (inactive). In addition, the NADPH fluorescence slope in test [5] was 1.1e-05 (inactive). Moreover, the slope in test [6] was 0.00666 (inactive).
For the molecule `COc1ccc(N2CCN(CCNS(=O)(=O)c3cccc4nsnc34)CC2)cc1`, the cell count in test [1] came to 353. The inhibition in test [1] was -3% (inactive); in test [3], -119% (inactive); in test [7] it was 11.2% (inactive); in test [8], 18% (inactive). Moreover, the inhibition of aggregation in test [2] is 8.4% (inactive). The values for the nuclei count in test [2] and in test [3] were 106% and 104%, respectively. Also, the fluorescence slope in test [4] was -0.443 (inactive). For the same molecule, the NADPH fluorescence slope in test [5] is 1.8e-05 (inactive). In test [6], the slope was 0.00512 (inactive).
For `COCc1nnc(NC(=O)c2ccc(NC(C)=O)cc2)s1`, in test [1], the cell count came out at 684. In addition, the inhibition in test [1] is -12.6% (inactive); in test [3], -22% (inactive); in test [7], -5.57% (inactive); in test [8] it was -14.7% (inactive). The inhibition of aggregation in test [2] is -4.2% (inactive). In addition, the nuclei count worked out at 95.9% in test [2] and 93.1% in test [3]. In test [4], the fluorescence slope was -0.527 (inactive). For the same molecule, in test [5], the NADPH fluorescence slope is -3.7e-06 (inactive). For the same molecule, the slope in test [6] is 0.00454 (inactive).
As to `O=C1CCC(c2ccccc2)N1C(=O)c1cccnc1` (centres undefined), the cell count in test [1] was 565. Moreover, the inhibition in test [1] is -17.3% (inactive); in test [3], -57.8% (inactive); in test [7] it was -4.49% (inactive); in test [8], 9.24% (inactive). For the same molecule, the inhibition of aggregation in test [2] was -4.3% (inactive). Moreover, the nuclei count was 98% in test [2] and 111% in test [3]. Besides, the fluorescence slope in test [4] is -0.512 (inactive). Further, the NADPH fluorescence slope in test [5] is -6.9e-05 (inactive). Further, the slope in test [6] was 0.00593 (inactive).
`Cc1nn(-c2ccccc2)c2c1C(O)n1c(nc3ccccc31)S2` (centres undefined): in test [1], the cell count worked out at 453. Also, the inhibition in test [1] was 2.5% (inactive); in test [3] it was -10.2% (inactive); in test [7], 14% (inactive); in test [8] it was 28.4% (inactive). Also, the inhibition of aggregation in test [2] is 8.2% (inactive). The nuclei count in test [2] was 83%; in test [3] it was 100%. For the same molecule, in test [4], the fluorescence slope is -0.466 (inactive). In addition, the NADPH fluorescence slope in test [5] is -0.000266 (inactive). Besides, in test [6], the slope was 0.00554 (inactive).
For the molecule `O=c1c2ccccc2nc(SCc2nc(-c3ccccc3)no2)n1-c1ccc(F)cc1`, the cell count in test [1] turned out to be 719. Moreover, the inhibition is -5.5% (inactive) in test [1], -58.2% (inactive) in test [3], 13.8% (inactive) in test [7] and 39.7% (inactive) in test [8]. In test [2], the inhibition of aggregation was -12.6% (inactive). For the same molecule, the nuclei count in test [2] turned out to be 128%; in test [3], 114%. In test [4], the fluorescence slope is -0.538 (inactive). For the same molecule, the NADPH fluorescence slope in test [5] is -3.3e-05 (inactive). Moreover, the slope in test [6] is 0.00951 (inactive).
Turning to `CN(C)S(=O)(=O)N1CCN(c2cccc(Cl)c2)CC1`, the cell count in test [1] is 411. Moreover, the inhibition in test [1] is -0.2% (inactive); in test [3], -14.6% (inactive); in test [7], 10.3% (inactive); in test [8] it was 20.7% (inactive). In addition, the inhibition of aggregation in test [2] is 16.9% (inactive). Besides, the nuclei count in test [2] stood at 87.3%; in test [3], 99.2%. Moreover, the fluorescence slope in test [4] is -0.514 (inactive). In addition, the NADPH fluorescence slope in test [5] is 7.3e-06 (inactive). Further, the slope in test [6] was 0.00363 (inactive).
In the case of `CCC1(CC)C(=O)N(C)C(=O)NC1=NCc1ccccc1`, the cell count in test [1] turned out to be 512. Moreover, the inhibition was -4.7% (inactive) in test [1], 24.4% (inactive) in test [3], 18.2% (inactive) in test [7] and 12.1% (inactive) in test [8]. Further, the inhibition of aggregation in test [2] was -9.9% (inactive). Further, the nuclei count in test [2] is 107%; in test [3] it was 96.9%. In test [4], the fluorescence slope is -0.334 (inactive). Further, the NADPH fluorescence slope in test [5] was 2e-05 (inactive). The slope in test [6] is 0.0048 (inactive).
In the case of `CCOc1ccc(OCC)c(NC(=O)CN2CCN(C(=O)c3ccco3)CC2)c1`, the cell count in test [1] turned out to be 554. Moreover, the inhibition is -19.4% (inactive) in test [1], -77.5% (inactive) in test [3], -15.6% (inactive) in test [7] and -16.4% (inactive) in test [8]. For the same molecule, in test [2], the inhibition of aggregation is -12.3% (inactive). For the same molecule, the nuclei count in test [2] is 122%; in test [3] it was 102%. The fluorescence slope in test [4] is -0.546 (inactive). Moreover, in test [5], the NADPH fluorescence slope is 1.9e-05 (inactive). Also, the slope in test [6] is 0.00515 (inactive).
On to `CC(C)(C)C1=Nn2c(nnc2-c2n[nH]c3c2CCC3)SC1`, for which the cell count in test [1] was 385. Besides, the inhibition in test [1] is 6% (inactive); in test [3], -30.7% (inactive); in test [7] it was 14.9% (inactive); in test [8], 15.7% (inactive). The inhibition of aggregation in test [2] is -24.6% (inactive). In addition, the nuclei count in test [2] came to 100%; in test [3], 87.6%. For the same molecule, the fluorescence slope in test [4] was -0.521 (inactive). The NADPH fluorescence slope in test [5] is -1.7e-07 (inactive). Further, in test [6], the slope is 0.00435 (inactive).
For `O=C(O)c1[nH]c2ccc(Cl)cc2c1CC(=O)N1CCN(C(=O)c2ccco2)CC1`, in test [1], the cell count came out at 374. The inhibition was -0.5% (inactive) in test [1], -73.3% (inactive) in test [3], 7.71% (inactive) in test [7] and 0.844% (inactive) in test [8]. Besides, the inhibition of aggregation in test [2] is -8.5% (inactive). Also, the values for the nuclei count in test [2] and in test [3] were 99.6% and 103%, respectively. Also, the fluorescence slope in test [4] is -0.401 (inactive). For the same molecule, the NADPH fluorescence slope in test [5] is -3.1e-05 (inactive). Besides, the slope in test [6] was 0.003 (inactive).

By inhibition is commonly meant the relative decrease from the control value, in per cent.
